Screening results: PubChem BioAssay, National Center for Advancing Translational Sciences (NCATS)
Rows were chosen to be rich in hits. Some 19% of all compounds tested hit in one or more screens of this group.
AMA1 RON2 block: qHTS for Inhibitors of AMA1-RON; Towards Development of Antimalarial Drug Lead: Primary Screen | Plasmodium falciparum AMA1 (3D7) - RON2 peptide interaction | AlphaScreen AMA1-biotinylated RON2 peptide binding | Potency, µM (top dose mostly 58.2 µM), for inactives: at the top dose activity change, negative = inhibition, hits mostly inhibitors | hit rate 0.2% among 360,000 | AID 720542, 2013;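 also: potency is read from the fitted curve at half-maximal effect; 0% = vehicle wells and -100% = peptide control; nearly all actives have a fitted effect of over 45% in size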
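AMA1 (3D7) with his tag at 25 nM final met compounds first, then biotinylated RON2 peptide at 25 nM; detection used donor plus acceptor beads, 10 µg/mL apiece, read by AlphaScreen after 30 min at room temperature.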
SARS PLpro yeast: qHTS of Yeast-based Assay for SARS-CoV PLP. hit rate 0.19% among 330,000. S. cerevisiae expressing SARS-CoV PLpro, growth rescue. Potency, µM (series often up to 32.9 µM), inactives show top-dose activity, positive = growth rescue, most hits filed as activators; calls by dose curve; also: potency is read from the fitted curve at half-maximal effect; 0% is about no effect; nearly all actives have a fitted effect of over 55% in size
Pf growth 48h: Primary qHTS for delayed death inhibitors of the malarial parasite plastid, 48 hour incubation; Potency, µM (titrated, usually from 28.7 µM), for the others: at the top dose activity change, negative = inhibition, hits mostly inhibitors; hit rate 5.9% among 310,000; P. falciparum luciferase growth in erythrocytes, 48 h; also: potency is read from the fitted curve at half-maximal effect; % is scaled to controls: 0 for no effect and ±100 for the full control effect
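Luciferase-expressing P. falciparum in infected erythrocytes (2% hematocrit, 0.1% parasitemia final) in RPMI 1640/0.5% Albumax were exposed to compound for 48 hours at 37 C, 5% CO2; growth read as luminescence.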
Shiga toxin inh: A qHTS for Small Molecule Inhibitors of Shiga Toxin. Vero cells, Shiga toxin protein synthesis inhibition reporter. inhibition, % at 38.7 µM. hit rate 9.2% among 290,000. AID 2315, 2010; in the data active = inhibition mostly above about 28%, no sharp cut-off; inactive = mostly below about 43%; also: 0% is about no effect
Pf growth 96h: Primary qHTS for delayed death inhibitors of the malarial parasite plastid, 96 hour incubation | P. falciparum luciferase reporter growth, 96 h | Potency, µM (doses to about 28.7 µM), inactives show at the top dose activity change, negative = inhibition, hits mostly inhibitors | hit rate 6.9% among 320,000 | AID 504834, 2011; also: potency is read from the fitted curve at half-maximal effect; % is scaled to controls: 0 for no effect and ±100 for the full control effect
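Two-generation exposure (96 h) targets delayed-death phenotype. Reporter parasites carrying integrated firefly luciferase, in red cells at 2% hematocrit and 0.05% parasitemia final, kept at 37 C, 5% CO2; luminescence loss indicates inhibition.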
CHX counter: Cycloheximide Counterscreen for Small Molecule Inhibitors of Shiga Toxin; max response, %; cell reporter, cycloheximide protein synthesis inhibition counterscreen; hit rate 12% among 300,000; in the data active = max response mostly above about 13%, no sharp cut-off; inactive = mostly below about 14%; also: read at 38.3 µM for the half of the compounds with a filed dose; 0% is about no effect
Numbers without * were called inactive; i = inactive; ? = inconclusive; · = no result given; [ ] = another dose, or the depositor's remark. Unless noted, calls follow the shape of the dose curve; as a rule, active = well fitted curve in the direction sought with a large enough effect; inconclusive = small, poorly fitted or top-dose-only effect, or another doubt; inactive = no such curve, though single readings can be large; an effect the other way counts as inactive or inconclusive.

SMILES	AMA1 RON2 block	SARS PLpro yeast	Pf growth 48h	Shiga toxin inh	Pf growth 96h	CHX counter
Cc1cccc(C)c1OCc1cc(C(=O)NCc2ccc(Cl)s2)no1	12%	0%	15%	7	10µM*	18*
Cc1cc(/C=C(\C#N)C(=O)NCc2cccs2)c(C)n1-c1ccc([N+](=O)[O-])cc1	0%	-15%	2.3µM*	8	?	-1
O=C(OCC(=O)N1CCc2ccccc21)[C@@H]1CC(O)CN1S(=O)(=O)c1ccc(Cl)cc1 (stereo partly specified)	0%	2%	·	·	·	·
CCC1(c2ccccc2)NC(=O)N(CC(=O)Nc2ccc(Cl)c(S(=O)(=O)N3CCCCC3)c2)C1=O (stereo unspecified)	-18%	2%	?	·	?	·
CCOC(=O)Cc1ccc(NC(=O)c2ccc(C(C)(C)C)cc2)cc1	-11%	-18%	4.1µM*	35	·	26
CCc1ccc(Nc2cc(C)nc3nc(C)nn23)cc1	-10%	?	1.3µM*	-3	-10%	-2
Cc1noc(/C=C/N(C)C)c1S(=O)(=O)N1CCCC(C(=O)Nc2ccc(F)cc2F)C1 (stereo unspecified)	-3%	7%	?	-5	?	2
CCc1ccc(CNC(=O)Cc2ccc(NC(=O)C3=C(C)OCCS3)cc2)cc1	4%	-4%	126%	57*	12µM*	36*
CC(=O)Nc1cccc(NC(=O)c2ccc(C)c([N+](=O)[O-])c2)c1	-1%	-1%	48%	41	-4%	26*
O=C1c2ccccc2C(=O)C1c1ccc(Br)cc1	13%	-7%	?	88*	15µM*	19*
O=C(Nc1ccncc1Cl)c1ccncc1	-3%	-4%	13%	-9	0%	-4
CCOC(=O)C1CCN(C(=O)COC(=O)c2cccc(NS(=O)(=O)c3ccccc3)c2)CC1	6%	·	·	·	·	·
COc1ccc(Cc2nc3ccc(C(=O)N(C)C(C)c4ccon4)cc3o2)cc1 (stereo unspecified)	4%	4%	-3%	49*	4%	41*
COc1ccc(-c2cc(=O)c3cc(C)ccc3[nH]2)cc1	-6%	-35%	24%	53*	?	35*
Nc1nc2n(n1)C(c1ccc(F)cc1)CC(c1ccc(F)cc1)N2 (stereo unspecified)	31%	1%	13%	-15	-27%	-8
COc1ccc(C2=Nc3ccc(C)cc3C(c3ccccc3)N2CC(=O)NN)cc1 (stereo unspecified)	-10%	-1%	-11%	-1	1.9µM*	11
Cn1c(=O)c(=O)n(C)c2cc(S(=O)(=O)N3CCCC3C(=O)NCc3cccnc3)ccc21 (stereo unspecified)	19%	1%	7%	-3	2%	-1
O=S(=O)(Nc1cc2nc3ccccc3nc2n1Cc1ccccc1)c1ccc(Cl)cc1	-4%	-7%	1.3µM*	13	0.83µM*	0
C=CCNC(=O)c1ccccc1NC(=O)c1ccc(Cl)c(S(=O)(=O)Nc2cc(C)ccc2C)c1	-1%	5%	?	45	8.3µM*	10
CCCN(CCC)CCN1C(=O)C2C(C(=O)Nc3ccc(C)cc3)C3C=CC2(O3)C1C(=O)NC1CCCCC1 (stereo unspecified)	-13%	-1%	?	-4	?	13
O=C(O)C1CC1C(=O)Nc1nc2c(Cl)cccc2s1 (stereo unspecified)	-3%	2%	0%	-3	?	-2
CN(Cc1ccccc1)C(=O)c1[nH]cnc1C(=O)N[C@@H](CCCCNC(=O)OC(C)(C)C)C(=O)OC(C)(C)C	113%	-1%	?	-4	8.3µM*	-3
CCOc1ccc(-c2nnc(-c3ccccc3)n2-c2ccccc2)cc1	-5%	-5%	17%	65	?	42*
COc1ccc(/C=N/n2cnnc2)cc1Cn1nc(C)c([N+](=O)[O-])c1C	0%	0%	3%	-2	16%	-8
COc1ccc(Cc2nc3ccc(C(=O)N(C)Cc4cc(C)[nH]n4)cc3o2)cc1OC	4%	4%	?	2	-25%	15
SMILES	AMA1 RON2 block	SARS PLpro yeast	Pf growth 48h	Shiga toxin inh	Pf growth 96h	CHX counter
CC(C)c1[nH]nc2c1C(C(C)C)C(C#N)=C(N)O2 (stereo unspecified)	-20%	4%	-12%	21	7.4µM*	-4
COc1cc(/C=C2\SC(=S)N(CCC(=O)N3CCN(C)CC3)C2=O)cc(OC)c1OC	-6%	6%	?	-5	-14%	-6
CC(=O)Nc1ccc(NS(=O)(=O)c2cn(C)c(=O)n(C)c2=O)cc1	0%	2%	-17%	14	10%	-2
Cc1cc(O)c(NC(=O)c2cc([N+](=O)[O-])ccc2Cl)cc1C	-5%	-3%	?	6	28%	14
COCCCn1c(SCC(=O)N2CCOCC2)nc2ccccc2c1=O	-13%	-13%	12%	-20	?	-7
O=C(NCc1ccco1)C(c1ccc(F)cc1)N(CC1CCCO1)C(=O)Cn1nnc2ccccc21 (stereo unspecified)	0%	5%	0%	-4	12%	4
O=C(NCCN1C(=O)S/C(=C\c2cccs2)C1=O)c1ccco1	-4%	2%	-6%	37	?	46*
O=C(Nc1ccc(N2CCN(Cc3ccccc3F)CC2)cc1)c1ccc([N+](=O)[O-])o1	-23%	2%	1.9µM*	-7	?	3
O=C(CC[C@H]1O[C@@H](n2ccc(=O)[nH]c2=O)[C@H](O)[C@@H]1O)NC1CCN(Cc2ccccc2)C1 (stereo partly specified)	-4%	·	·	·	·	·
CCOC(=O)N1CC(C)N(C(=S)Nc2ccccc2)CC1C (stereo unspecified)	0%	·	·	·	·	·
COc1cccc(CC2(CO)CCCN(S(=O)(=O)N(C)C)C2)c1 (stereo unspecified)	6%	0%	-7%	15	6.6µM*	5
CCn1c(Sc2ccc([N+](=O)[O-])cn2)nnc1-c1ccco1	25%	0%	?	15	-18%	8
CC(C)C(NS(=O)(=O)c1cccc2nsnc12)C(=O)N1CCCCC1 (stereo unspecified)	6%	3%	-3%	-3	0%	-1
Cc1cccc(NC(=O)/C(C#N)=C/c2ccc(Cl)cc2)n1	-4%	1%	1%	13	27%	1
Cc1ccc(S(=O)(=O)N/N=C/c2ccc(C(=O)O)cc2)cc1	-3%	0%	31%	-10	12µM*	0
CC(C)NC(=O)c1ccc(CSCc2ccccc2Cl)o1	-6%	-3%	1.5µM*	21	4.7µM*	27*
CCCCCCN1C[C@H](O)[C@@H](n2cc(-c3ccc(F)cc3)nn2)C[C@@H]1c1ccccc1	-11%	·	·	·	·	·
CC1CCC/C(=C\Nc2ccc(C(=O)O)cc2)C1=O (stereo unspecified)	-2%	2%	i	55*	?	37*
COc1ccc(OC)c(/C=C/C(=O)N2CCN(S(=O)(=O)c3ccc(C)cc3C)CC2)c1	24%[11.6 µM]	7%	12µM*	·	13µM*	·
